The source made the active and inactive calls.
Columns and labels:
[1] = tested on: PRMT1 (protein arginine N-methyltransferase 1); assay: PRMT1 binders on small-molecule microarrays, primary screen, biochemical, small-molecule microarray, 635 nm fluorescence (AID 1088); details: small-molecule microarray binding, higher = more signal;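 further: binding of Prmt1 protein to compounds spotted on small-molecule microarray slides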
[2] = yeast growth modulation, basal conditions, primary screen, YJM789 clinical isolate, OD600, 24 h (AID 1089);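 further: growth of clinical yeast isolate S. cerevisiae YJM 789 seeded 1000 cells per well; test concentration not given here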; details: S. cerevisiae YJM789 growth, higher = more signal, called active from +8 up or from −8 down
[3] = fission yeast growth modulation, primary screen, strain 972, OD600, 24 h, no modulator (AID 1090);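 further: basal condition with compound alone and no growth modifier present; test concentration not given here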; details: S. pombe 972 growth, higher = more signal, called active from +8 up or from −8 down
[4] = S. cerevisiae growth modulation with rapamycin, primary screen, strain BY4716, OD600, 96 h (AID 1091); details: higher = more signal, called active from +8 up or from −8 down; further: test concentration not given here
[5] = target: Torsin-1A-interacting protein 2 (Homo sapiens) (UniProt Q8NFQ8); assay: LULL1 binders on small-molecule microarray, primary screen, cell lysate, human LULL1 lysate, 635/667 nm fluorescence (AID 1092); details: hLULL1 lysate binding, 635 nm fluorescence, higher = more signal;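 further: probe is lysate of COS7 cells overexpressing human LULL1; score merges per-feature 667 nm fluorescence with signal-to-noise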
Torsin-1A-interacting protein 2 (Homo sapiens), sequence (Q8NFQ8 whole entry, looked up): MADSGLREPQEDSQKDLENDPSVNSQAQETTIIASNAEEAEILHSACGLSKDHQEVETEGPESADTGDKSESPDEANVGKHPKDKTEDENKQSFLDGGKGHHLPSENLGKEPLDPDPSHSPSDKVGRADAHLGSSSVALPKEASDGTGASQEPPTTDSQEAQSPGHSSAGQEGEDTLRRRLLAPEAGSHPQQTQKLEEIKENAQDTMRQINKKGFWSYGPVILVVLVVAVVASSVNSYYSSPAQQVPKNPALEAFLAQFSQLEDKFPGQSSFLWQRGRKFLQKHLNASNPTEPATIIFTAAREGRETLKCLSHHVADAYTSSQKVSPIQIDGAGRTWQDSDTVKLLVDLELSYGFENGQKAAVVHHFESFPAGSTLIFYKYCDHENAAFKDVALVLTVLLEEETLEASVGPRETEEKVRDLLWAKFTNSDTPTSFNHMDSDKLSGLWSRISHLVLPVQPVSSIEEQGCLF

[6] = E. coli growth modulation, two-sided OD650, primary screen, E. coli filamentation project, strain DRC41, 24 h (AID 1093); details: OD650, 24 h, higher = more signal, called active from +8 up or from −8 down;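 further: MC1000 strain lacking acrAB efflux and sulA so SOS filamentation is blocked; test concentration not given here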
[7] = small-molecule microarray binders of probe aLefty2, primary screen, biochemical, biotinylated probe, 635/667 nm fluorescence (AID 1094); details: higher = more signal;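 further: score merges spot fluorescence near 667 nm with spot signal-to-noise ratio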
[8] = tested on: Noggin (protein binding on small-molecule microarray); assay: Noggin binders on small-molecule microarray, primary screen, biochemical, 635/667 nm fluorescence (AID 1095); details: 635 nm fluorescence, higher = more signal;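 further: score merges 667 nm feature fluorescence with signal to noise over triplicate slides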
[9] = target: Neurogenic locus notch homolog protein 3 (Homo sapiens) (UniProt Q9UM47); assay: NOTCH3 binders on small-molecule microarray, primary screen, biochemical, 635/667 nm fluorescence (AID 1096); details: NOTCH3 binding, 635 nm fluorescence, higher = more signal
Neurogenic locus notch homolog protein 3 (Homo sapiens), sequence (Q9UM47 whole entry, looked up): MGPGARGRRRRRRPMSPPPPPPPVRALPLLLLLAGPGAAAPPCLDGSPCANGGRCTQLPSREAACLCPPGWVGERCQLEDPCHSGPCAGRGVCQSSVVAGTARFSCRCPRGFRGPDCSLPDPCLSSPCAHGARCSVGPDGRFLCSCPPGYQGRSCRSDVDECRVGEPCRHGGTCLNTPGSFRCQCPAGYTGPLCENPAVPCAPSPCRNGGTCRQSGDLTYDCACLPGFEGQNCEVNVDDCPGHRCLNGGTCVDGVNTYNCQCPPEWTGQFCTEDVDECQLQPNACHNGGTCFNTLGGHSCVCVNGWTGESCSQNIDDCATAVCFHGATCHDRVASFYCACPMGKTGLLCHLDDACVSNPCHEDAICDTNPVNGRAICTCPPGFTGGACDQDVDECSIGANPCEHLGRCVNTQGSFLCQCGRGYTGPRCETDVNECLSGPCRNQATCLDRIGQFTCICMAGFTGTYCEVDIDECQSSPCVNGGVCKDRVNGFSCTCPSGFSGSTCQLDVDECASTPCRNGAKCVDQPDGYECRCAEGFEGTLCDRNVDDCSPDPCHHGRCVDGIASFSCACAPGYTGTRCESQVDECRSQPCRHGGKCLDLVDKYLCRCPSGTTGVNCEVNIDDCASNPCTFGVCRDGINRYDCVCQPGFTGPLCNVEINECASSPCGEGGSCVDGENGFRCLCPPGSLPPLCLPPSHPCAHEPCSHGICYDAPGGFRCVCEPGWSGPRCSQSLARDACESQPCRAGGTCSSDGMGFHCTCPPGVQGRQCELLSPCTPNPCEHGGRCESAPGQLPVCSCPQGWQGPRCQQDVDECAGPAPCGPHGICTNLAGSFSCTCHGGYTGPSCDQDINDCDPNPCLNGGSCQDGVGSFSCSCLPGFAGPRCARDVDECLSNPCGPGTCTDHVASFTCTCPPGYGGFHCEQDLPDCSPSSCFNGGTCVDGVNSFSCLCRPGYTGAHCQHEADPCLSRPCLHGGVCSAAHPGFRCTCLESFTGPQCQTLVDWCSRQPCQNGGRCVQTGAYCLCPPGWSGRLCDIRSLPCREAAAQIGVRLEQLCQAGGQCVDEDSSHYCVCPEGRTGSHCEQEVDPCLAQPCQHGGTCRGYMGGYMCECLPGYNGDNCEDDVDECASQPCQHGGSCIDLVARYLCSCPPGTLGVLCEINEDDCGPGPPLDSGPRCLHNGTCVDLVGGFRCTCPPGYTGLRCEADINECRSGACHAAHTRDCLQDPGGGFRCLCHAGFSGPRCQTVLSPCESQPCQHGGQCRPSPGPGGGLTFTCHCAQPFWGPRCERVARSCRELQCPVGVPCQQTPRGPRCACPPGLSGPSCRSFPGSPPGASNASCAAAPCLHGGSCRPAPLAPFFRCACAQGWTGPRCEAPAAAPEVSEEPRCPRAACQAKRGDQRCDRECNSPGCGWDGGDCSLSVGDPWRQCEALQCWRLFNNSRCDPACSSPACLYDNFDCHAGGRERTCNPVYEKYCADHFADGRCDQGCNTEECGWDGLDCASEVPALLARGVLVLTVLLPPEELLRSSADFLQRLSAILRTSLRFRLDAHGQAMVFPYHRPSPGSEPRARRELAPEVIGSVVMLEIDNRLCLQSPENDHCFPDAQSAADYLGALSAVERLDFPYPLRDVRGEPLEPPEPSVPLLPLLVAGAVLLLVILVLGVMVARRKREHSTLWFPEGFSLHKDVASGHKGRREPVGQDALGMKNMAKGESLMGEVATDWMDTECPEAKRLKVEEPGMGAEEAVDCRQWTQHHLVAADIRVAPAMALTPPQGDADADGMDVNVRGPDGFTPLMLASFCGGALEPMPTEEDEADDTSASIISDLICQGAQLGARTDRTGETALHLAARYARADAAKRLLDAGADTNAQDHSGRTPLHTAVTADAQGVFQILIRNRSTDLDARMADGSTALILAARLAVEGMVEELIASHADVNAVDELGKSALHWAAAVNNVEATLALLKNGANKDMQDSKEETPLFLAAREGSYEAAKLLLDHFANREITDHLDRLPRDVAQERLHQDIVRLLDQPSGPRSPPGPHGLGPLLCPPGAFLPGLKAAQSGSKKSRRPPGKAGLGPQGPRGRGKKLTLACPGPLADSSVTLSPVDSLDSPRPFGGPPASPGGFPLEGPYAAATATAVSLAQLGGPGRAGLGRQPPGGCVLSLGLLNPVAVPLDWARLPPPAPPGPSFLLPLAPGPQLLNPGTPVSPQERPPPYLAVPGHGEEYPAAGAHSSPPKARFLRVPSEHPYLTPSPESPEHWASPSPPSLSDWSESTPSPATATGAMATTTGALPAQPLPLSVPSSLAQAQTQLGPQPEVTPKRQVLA

[10] = small-molecule microarray binders of probe aEGFR, primary screen, biochemical, biotinylated probe, 635/667 nm fluorescence (AID 1097); details: higher = more signal;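 further: probe is a biotinylated anti-EGFR antibody binding compounds printed on slides; score combines fluorescence near 667 nm and signal to noise of each spot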

| SMILES | composite z-score [1] | z-score [2] | z-score [3] | z-score [4] | composite z-score [5] | z-score [6] | composite z-score [7] | composite z-score [8] | composite z-score [9] | composite z-score [10] |
| --- | --- | --- | --- | --- | --- | --- | --- | --- | --- | --- |
| CCS[C@H]1[C@@H](C(=O)O)[C@H](c2ccc(C)cc2)N(S(=O)(=O)c2ccc(C)cc2)[C@@H]1CC | 0.811 | -0.406 (inactive) | 0.588 (inactive) | -0.0003 (inactive) | 3.26 | 0.401 (inactive) | 0.105 | -0.0193 | 1.11 | -0.0563 |
| C=C(C)[C@@H]1CC=C(C(O)C2C=CC3C(=O)N(c4ccccc4)C(=O)C3N2Nc2ccccc2)CC1 (stereo not given in full) | 1.55 | 0.0118 (inactive) | 0.0527 (inactive) | 0.0587 (inactive) | 3.32 | -0.784 (inactive) | 0.467 | 0.302 | 1.05 | 0.34 |
| CC(C)(C)OC(=O)CC[C@]1(C(=O)N2CCOCC2)N=C(c2ccc(OCCCO)cc2)O[C@H]1c1ccccc1N=[N+]=[N-] | 1.28 | -0.54 (inactive) | -0.496 (inactive) | -0.531 (inactive) | 3.25 | 1.57 (inactive) | 0.124 | 0.356 | 0.671 | 0.0552 |
| CCCCCN1CC=CC23O[C@@H]4/C=C\CCC(C)OC(=O)C4[C@H]2C(=O)N(C(C)CO)[C@@H]3C1=O (stereo not given in full) | 1.09 | 0.255 (inactive) | 0.117 (inactive) | -0.562 (inactive) | 2.37 | 0.123 (inactive) | -0.238 | 0.0805 | 0.385 | -0.168 |
| CC(C)[Si]1(C(C)C)O[C@@H](c2ccccc2)c2cc(-c3ccc(-c4ccc(Cl)c(Cl)c4)o3)nc(-c3ccccc3)c21 | 0.985 | -0.585 (inactive) | -0.764 (inactive) | 0.167 (inactive) | 1.22 | -1.22 (inactive) | -0.0809 | -0.262 | 0.123 | -0.108 |
| O=C(OCc1ccccc1)C1=CCC2c3[nH]c4ccccc4c3C(=O)C1N2S(=O)(=O)c1ccccc1[N+](=O)[O-] (stereo not given) | 1.52 | 0.802 (inactive) | 1.1 (inactive) | 7.14 (inactive) | 3.57 | -0.639 (inactive) | 0.0673 | 0.614 | 1.03 | -0.112 |
| CN1C(=O)C2C=CC(C(O)C3CC=CCC3)N(N(c3ccccc3)c3ccccc3)C2C1=O (stereo not given) | -1.73 | 0.607 (inactive) | 1.7 (inactive) | 1.01 (inactive) | -0.0863 | -0.843 (inactive) | 0.639 | -0.264 | 0.0898 | -0.0823 |
| C=C(/C(=C/C[C@H](OC(C)=O)c1ccc(CO)o1)c1cc(C(=O)OC)ccc1OC)C(C)C | 0.57 | 1.02 (inactive) | -0.967 (inactive) | 0.0168 (inactive) | 0.381 | 0.865 (inactive) | -0.0485 | 0.58 | 0.368 | -0.0206 |
| COCCCNC(=O)[C@@]1(C)c2ccccc2C(=O)N(C(C)C)[C@H]1c1ccc(CO)cc1 | 1.53 | 0.564 (inactive) | -0.162 (inactive) | 0.642 (inactive) | 1.6 | -0.636 (inactive) | -0.136 | 0.571 | 0.473 | 0.0004 |
| COc1ccc(C(=O)Nc2ccc(CN3C(=O)[C@]4(O[C@H](CCO)[C@@H]([Si](C)(C)c5ccc(OC)cc5)[C@@H]4C)c4ccccc43)cc2)cc1 | 1.47 | -0.0534 (inactive) | -12.2 (active) | 1.62 (inactive) | 2.17 | -0.324 (inactive) | 0.0412 | 0.827 | 1.13 | -0.183 |
| C=CCC(OC(C)=O)[C@@H]1[C@@H](N(Cc2ccc(-c3cccc(C(F)(F)F)c3)o2)C(=O)c2ccc(C)cc2)c2cc(OCCCO)ccc2N1C(=O)Cc1ccc2ccccc2c1 (stereo not given in full) | 0.0457 | 0.677 (inactive) | -0.0286 (inactive) | 0.303 (inactive) | -0.0958 | 1.6 (inactive) | -0.0674 | -0.408 | -0.624 | -0.108 |
| CC(C)C(O)C1C=CC2C(=O)NC(=O)C2N1Nc1ccc(Cl)cc1Cl (stereo not given) | 0.119 | 0.376 (inactive) | -0.843 (inactive) | 1.5 (inactive) | 3.18 | -0.805 (inactive) | 0.112 | -0.463 | 0.0316 | -0.122 |
| O=C1OCCC/C=C\[C@H]2OC34C=CCN(Cc5ccccc5)C(=O)[C@H]3N(CCCO)C(=O)[C@@H]4C12 (stereo not given in full) | -0.523 | 0.769 (inactive) | -0.0304 (inactive) | 0.972 (inactive) | 1.83 | 0.872 (inactive) | -0.126 | -1.75 | -0.386 | -0.246 |
| CC(C)N1C(=O)[C@@]2(Cc3ccccc31)c1ccccc1C(=O)N(Cc1ccccc1Cl)[C@H]2c1ccc(CO)cc1 | 0.477 | -1.05 (inactive) | -1.17 (inactive) | -2.86 (inactive) | -0.203 | -1.25 (inactive) | -0.153 | -0.665 | -0.942 | -0.152 |
| C=CCNC(=O)[C@@H]1[C@H]2C(=O)O[C@H](c3ccccc3)[C@H](c3ccccc3)N2[C@H](c2ccccc2OCCO)[C@@]12C(=O)N(C(=O)OCCOC)c1ccccc12 | 1.54 | 2.86 (inactive) | 2.29 (inactive) | 7.26 (inactive) | 2.64 | -0.442 (inactive) | 0.0615 | 1.71 | 0.884 | -0.0381 |
| [N-]=[N+]=Nc1ccccc1[C@H]1OC(c2ccc(OCCCO)cc2)=N[C@@]1(CCS(=O)(=O)c1ccccc1)C(=O)NCC(O)CO (stereo not given in full) | 0.976 | -0.733 (inactive) | -0.213 (inactive) | 0.803 (inactive) | 3.64 | -0.168 (inactive) | 0.207 | 0.108 | 0.244 | -0.111 |
| COCCOC(=O)N1C(=O)[C@@]2(c3cc(C#Cc4ccc(OC)cc4)ccc31)[C@H](c1ccc(OCCO)cc1)N1[C@H](c3ccccc3)[C@H](c3ccccc3)OC(=O)[C@H]1[C@@H]2C(=O)N1CCN(c2ncccn2)CC1 | 1.55 | 2.92 (inactive) | 2.3 (inactive) | 7.54 (inactive) | 1.55 | 0.468 (inactive) | 0.127 | 1.06 | 1.08 | 0.178 |
| CC(C)=CCN[C@H](CO)c1ccccc1 | -0.198 | -0.613 (inactive) | -4.99 (inactive) | -1.32 (inactive) | 0.138 | -0.291 (inactive) | -0.236 | 0.346 | -0.0083 | -0.203 |
| C=CCOC(=O)[C@H]1[C@@H]2C(=O)O[C@@H](c3ccccc3)[C@@H](c3ccccc3)N2[C@@H](c2ccc(OCCOC(=O)[C@H]3C[C@H]4C(=O)N[C@@H](CCCCNC(C)=O)C(=O)N4[C@H]3c3ccc(O)cc3)cc2)[C@]12C(=O)Nc1ccc(I)cc12 | 1.57 | 1.12 (inactive) | -2.33 (inactive) | 1.75 (inactive) | 1.81 | -2.07 (inactive) | -0.0566 | 1.5 | 1.07 | -0.0088 |
| Cc1ccc(S[C@]2(C(=O)O)CC(=O)N(C(C)C)[C@@H]2c2ccc(CO)cc2I)cc1 | 1.55 | -2.31 (inactive) | -2.85 (inactive) | 1.55 (inactive) | 2.21 | 3.25 (inactive) | 0.122 | -0.0137 | 0.271 | 0.0255 |
| C[C@H]1C2[C@H](Cc3ccccc3)NC(=O)[C@]23C(=O)N[C@H](Cc2ccccc2)C(=O)N2CCC[C@H]2C(=O)NC/C=C\C/C=C/C3[C@@H]2O[C@]12C (stereo not given in full) | 0.178 | -0.662 (inactive) | -1.06 (inactive) | -1.19 (inactive) | 0.392 | 0.132 (inactive) | -0.175 | 0.177 | 0.492 | -0.13 |
| CCC[C@@H]1C[C@@]1(CCC)[C@@H](NS(=O)(=O)c1cccc2cccnc12)c1ccc(Cl)cc1 | 0.0685 | 0.788 (inactive) | 1.01 (inactive) | 0.478 (inactive) | 2.66 | -1.01 (inactive) | 0.0763 | -1.22 | 0.296 | -0.136 |
| C=CCC(OC(C)=O)[C@@H]1[C@@H](N(Cc2ccc(-c3ccccc3)cc2)C(=O)c2ccc(-c3ccccc3)cc2)c2cc(OCCCO)ccc2N1C(=O)Cc1ccc2ccccc2c1 (stereo not given in full) | 0.758 | -0.609 (inactive) | -0.214 (inactive) | 0.218 (inactive) | 0.765 | -0.763 (inactive) | -0.119 | 0.233 | 0.3 | -0.17 |
| COCCOC(=O)N1C(=O)[C@@]2(c3ccccc31)[C@H](c1ccccc1OCCO)N1[C@H](c3ccccc3)[C@H](c3ccccc3)OC(=O)[C@H]1[C@@H]2C(=O)N1CCN(c2ncccn2)CC1 | 1.54 | 1.68 (inactive) | 1.58 (inactive) | 8.88 (active) | 2.59 | 0.22 (inactive) | -0.0529 | 0.994 | 1.11 | -0.12 |
| COC(=O)c1c(CC[C@@H](CO)NC(=O)NCCn2cc(C3(O)CCCC3)nn2)oc(C(C)=O)c1C(=O)OC | 0.463 | -0.539 (inactive) | -0.263 (inactive) | -0.0147 (inactive) | 3.24 | -0.918 (inactive) | -0.23 | 0.0587 | -0.33 | -0.0778 |
| CC[C@@H]1C=C(C(=O)O)[C@H](c2ccc(Br)cc2)N1S(=O)(=O)c1ccc(C)cc1 | 0.399 | -0.564 (inactive) | 0.794 (inactive) | -0.535 (inactive) | 2.7 | -0.319 (inactive) | 0.295 | 0.37 | 0.481 | -0.0512 |
| COc1ccc([Si](C)(C)[C@H]2[C@H](CC(=O)N3Cc4ccccc4C[C@H]3CO)O[C@@]3(C(=O)N(Cc4cccc(N5CCC5=O)c4)c4ccccc43)[C@@H]2C)cc1 | 1.57 | -0.441 (inactive) | 0.716 (inactive) | 1.98 (inactive) | 2.26 | 0.192 (inactive) | -0.12 | 0.914 | 1.06 | 0.0478 |
| C=CCC(OC(C)=O)[C@@H]1[C@@H](N(Cc2ccc(-c3ccccc3)cc2)C(=O)Cc2ccc(OC)cc2)c2cc(OCCCO)ccc2N1C(=O)Cc1ccc2ccccc2c1 (stereo not given in full) | -0.137 | -0.74 (inactive) | -0.619 (inactive) | -0.238 (inactive) | 1.09 | -0.263 (inactive) | -0.153 | -0.688 | -0.0042 | -0.177 |

From PubChem BioAssay
